What was measured:
Assay in all cases: DAPPL (digital affinity profiling via proximity ligation, sequencing); 10 mM Tris-HCl pH 7.5, 50 mM NaCl, 1 mM DTT, 4% glycerol, room temperature, 30 min; GST-TFs on glutathione beads, 16-mer random dsDNA library, 0.1% formaldehyde crosslink after washing; high values mean tight binding
FEV = target: T1, FEV (Homo sapiens, UniProt Q99581 1-238); details: protein: recombinant; tags: N-terminal GST; dsDNA, one strand shown
T1 sequence: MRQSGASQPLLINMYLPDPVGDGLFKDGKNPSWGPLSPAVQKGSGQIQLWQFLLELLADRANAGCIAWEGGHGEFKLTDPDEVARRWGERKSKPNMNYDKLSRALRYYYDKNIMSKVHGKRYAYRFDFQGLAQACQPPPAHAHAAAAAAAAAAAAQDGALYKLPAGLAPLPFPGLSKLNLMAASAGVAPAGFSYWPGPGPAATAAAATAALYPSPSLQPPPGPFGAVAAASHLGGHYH
In short: (§1)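 Sequencing on an Illumina NextSeq500 followed washing, crosslinking with 0.1% formaldehyde, proximity ligation (BsaI/T4 ligase, 1 h, 37 °C) and PCR amplification of pools that had been incubated for 30 min at room temperature with 200 nmole of a random double-stranded 16-mer DNA library in Tris/NaCl/DTT/glycerol buffer. Each pool held DNA-barcoded human transcription factors, expressed in yeast as GST fusions and captured on glutathione beads, plus a tag-only sample. Binding signal is a hexamer's read frequency for a factor divided by its frequency in the tag-only sample.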

ETV5 = ETV5 (Homo sapiens, UniProt P41161 1-510); details: protein: recombinant; tags: N-terminal GST; dsDNA, one strand shown
In short: as §1

HSF1 = HSF1 (Homo sapiens, UniProt Q00613 1-529); details: protein: recombinant; tags: N-terminal GST; chain copies: 3; dsDNA, one strand shown
In short: as §1

SPIC = target: T2, SPIC (Homo sapiens, UniProt Q8N5J4 1-248); details: protein: recombinant; tags: N-terminal GST; dsDNA, one strand shown
T2 sequence: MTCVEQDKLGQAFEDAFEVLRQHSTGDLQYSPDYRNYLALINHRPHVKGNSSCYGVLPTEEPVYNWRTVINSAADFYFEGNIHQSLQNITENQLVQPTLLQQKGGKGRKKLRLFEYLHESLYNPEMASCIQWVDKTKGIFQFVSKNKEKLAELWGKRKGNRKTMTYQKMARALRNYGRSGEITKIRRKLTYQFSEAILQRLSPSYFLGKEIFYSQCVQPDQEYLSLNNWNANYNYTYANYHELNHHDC
In short: as §1

ELF4 = ELF4 (Homo sapiens, UniProt Q99607 1-663); details: protein: recombinant; tags: N-terminal GST; dsDNA, one strand shown
In short: as §1

ELK4 = target: T3, ELK4 (Homo sapiens, UniProt P28324-2 1-405); details: protein: recombinant; tags: N-terminal GST; dsDNA, one strand shown
T3 sequence: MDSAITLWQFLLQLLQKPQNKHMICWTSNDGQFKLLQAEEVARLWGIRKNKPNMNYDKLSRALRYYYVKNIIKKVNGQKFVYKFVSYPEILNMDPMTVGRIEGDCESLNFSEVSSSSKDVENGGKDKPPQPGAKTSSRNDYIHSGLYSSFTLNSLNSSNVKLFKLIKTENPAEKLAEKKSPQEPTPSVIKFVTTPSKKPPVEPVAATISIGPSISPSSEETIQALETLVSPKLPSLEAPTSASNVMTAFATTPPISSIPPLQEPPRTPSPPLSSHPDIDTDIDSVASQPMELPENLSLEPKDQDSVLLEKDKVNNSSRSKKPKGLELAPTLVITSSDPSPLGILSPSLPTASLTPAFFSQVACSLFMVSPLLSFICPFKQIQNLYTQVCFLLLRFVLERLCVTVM
In short: as §1

ETV2 = target: T4, ETV2 (Homo sapiens, UniProt O00321 1-342); details: protein: recombinant; tags: N-terminal GST; dsDNA, one strand shown
T4 sequence: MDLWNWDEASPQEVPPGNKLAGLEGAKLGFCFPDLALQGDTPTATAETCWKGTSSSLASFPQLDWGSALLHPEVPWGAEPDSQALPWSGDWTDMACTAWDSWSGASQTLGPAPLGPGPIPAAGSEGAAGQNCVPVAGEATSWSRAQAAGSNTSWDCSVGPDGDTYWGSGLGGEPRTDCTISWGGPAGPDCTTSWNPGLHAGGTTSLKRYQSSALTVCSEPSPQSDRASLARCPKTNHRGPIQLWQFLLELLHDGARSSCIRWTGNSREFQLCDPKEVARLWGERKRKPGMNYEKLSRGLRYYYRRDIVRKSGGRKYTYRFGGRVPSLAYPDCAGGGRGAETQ
In short: as §1

ELF3 = target: T5, ELF3 (Homo sapiens, UniProt P78545 1-371); details: protein: recombinant; tags: N-terminal GST; dsDNA, one strand shown
T5 sequence: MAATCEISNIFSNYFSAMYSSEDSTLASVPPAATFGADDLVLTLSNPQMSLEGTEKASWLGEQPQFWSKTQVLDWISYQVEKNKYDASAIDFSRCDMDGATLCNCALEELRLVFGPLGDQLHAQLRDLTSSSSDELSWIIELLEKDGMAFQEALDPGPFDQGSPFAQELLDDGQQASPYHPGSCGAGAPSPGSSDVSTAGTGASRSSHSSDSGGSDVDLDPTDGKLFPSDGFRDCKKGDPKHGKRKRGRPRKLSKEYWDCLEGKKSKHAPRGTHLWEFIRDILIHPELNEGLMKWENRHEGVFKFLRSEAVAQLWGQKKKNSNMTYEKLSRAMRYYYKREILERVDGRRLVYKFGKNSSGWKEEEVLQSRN
In short: as §1

CRX = CRX (Homo sapiens, UniProt O43186 1-299); details: protein: recombinant; tags: N-terminal GST; dsDNA, one strand shown
In short: as §1

ETV1 = ETV1 (Homo sapiens, UniProt P50549 1-477); details: protein: recombinant; tags: N-terminal GST; dsDNA, one strand shown
In short: as §1

Chain of ETV5 (P41161 whole entry): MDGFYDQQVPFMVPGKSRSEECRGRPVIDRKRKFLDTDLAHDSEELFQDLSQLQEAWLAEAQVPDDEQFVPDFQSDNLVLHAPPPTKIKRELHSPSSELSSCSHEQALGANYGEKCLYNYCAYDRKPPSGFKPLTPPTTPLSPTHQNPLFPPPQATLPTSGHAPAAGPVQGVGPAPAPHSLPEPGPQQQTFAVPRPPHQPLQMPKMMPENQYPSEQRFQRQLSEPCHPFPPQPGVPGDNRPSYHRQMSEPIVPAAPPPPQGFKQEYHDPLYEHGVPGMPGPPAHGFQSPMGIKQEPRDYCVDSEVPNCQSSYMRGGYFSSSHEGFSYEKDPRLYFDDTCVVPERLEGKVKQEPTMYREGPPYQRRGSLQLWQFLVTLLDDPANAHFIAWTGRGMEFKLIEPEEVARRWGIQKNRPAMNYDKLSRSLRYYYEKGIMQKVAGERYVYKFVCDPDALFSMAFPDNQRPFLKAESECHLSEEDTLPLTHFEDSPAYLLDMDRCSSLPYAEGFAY
Chain of ELF4 (Q99607 whole entry): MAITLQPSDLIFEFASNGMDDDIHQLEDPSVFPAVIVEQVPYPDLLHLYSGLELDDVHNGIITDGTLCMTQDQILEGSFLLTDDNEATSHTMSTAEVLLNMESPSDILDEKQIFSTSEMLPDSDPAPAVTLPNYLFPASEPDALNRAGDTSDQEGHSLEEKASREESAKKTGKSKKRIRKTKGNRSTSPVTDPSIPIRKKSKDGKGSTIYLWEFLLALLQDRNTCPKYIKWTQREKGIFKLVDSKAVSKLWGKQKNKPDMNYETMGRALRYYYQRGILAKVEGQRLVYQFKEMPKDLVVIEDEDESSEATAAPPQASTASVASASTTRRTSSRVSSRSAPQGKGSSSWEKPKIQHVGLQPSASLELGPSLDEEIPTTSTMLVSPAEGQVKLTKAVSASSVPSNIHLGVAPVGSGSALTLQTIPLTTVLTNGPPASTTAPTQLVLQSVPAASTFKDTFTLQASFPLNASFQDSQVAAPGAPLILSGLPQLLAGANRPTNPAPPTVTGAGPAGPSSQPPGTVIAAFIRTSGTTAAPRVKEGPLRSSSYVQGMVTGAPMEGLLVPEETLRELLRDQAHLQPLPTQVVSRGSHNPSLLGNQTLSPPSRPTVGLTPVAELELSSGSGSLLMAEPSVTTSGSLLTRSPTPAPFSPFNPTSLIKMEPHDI
Chain of ETV1 (P50549 whole entry): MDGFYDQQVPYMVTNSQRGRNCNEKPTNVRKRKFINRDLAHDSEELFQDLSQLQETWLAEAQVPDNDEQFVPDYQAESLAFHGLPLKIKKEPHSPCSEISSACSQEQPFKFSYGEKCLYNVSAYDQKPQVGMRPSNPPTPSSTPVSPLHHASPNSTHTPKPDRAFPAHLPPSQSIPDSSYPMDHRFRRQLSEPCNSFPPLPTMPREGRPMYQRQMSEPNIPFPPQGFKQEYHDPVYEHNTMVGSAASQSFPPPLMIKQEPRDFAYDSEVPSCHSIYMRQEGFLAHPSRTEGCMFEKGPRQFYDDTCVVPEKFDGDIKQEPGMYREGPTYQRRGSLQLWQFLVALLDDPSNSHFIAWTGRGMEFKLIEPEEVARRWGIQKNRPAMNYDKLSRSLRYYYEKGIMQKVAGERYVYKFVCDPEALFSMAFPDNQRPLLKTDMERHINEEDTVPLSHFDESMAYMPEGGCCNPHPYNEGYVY
Chain of CRX (O43186 whole entry): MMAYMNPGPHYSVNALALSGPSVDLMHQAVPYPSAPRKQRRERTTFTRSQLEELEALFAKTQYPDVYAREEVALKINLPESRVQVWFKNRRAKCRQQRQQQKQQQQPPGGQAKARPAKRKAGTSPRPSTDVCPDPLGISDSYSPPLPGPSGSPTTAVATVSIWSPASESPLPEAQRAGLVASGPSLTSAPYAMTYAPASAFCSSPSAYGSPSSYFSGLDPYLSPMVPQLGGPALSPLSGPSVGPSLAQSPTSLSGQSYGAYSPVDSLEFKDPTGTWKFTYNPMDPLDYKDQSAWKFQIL
Chain of HSF1 (Q00613 whole entry): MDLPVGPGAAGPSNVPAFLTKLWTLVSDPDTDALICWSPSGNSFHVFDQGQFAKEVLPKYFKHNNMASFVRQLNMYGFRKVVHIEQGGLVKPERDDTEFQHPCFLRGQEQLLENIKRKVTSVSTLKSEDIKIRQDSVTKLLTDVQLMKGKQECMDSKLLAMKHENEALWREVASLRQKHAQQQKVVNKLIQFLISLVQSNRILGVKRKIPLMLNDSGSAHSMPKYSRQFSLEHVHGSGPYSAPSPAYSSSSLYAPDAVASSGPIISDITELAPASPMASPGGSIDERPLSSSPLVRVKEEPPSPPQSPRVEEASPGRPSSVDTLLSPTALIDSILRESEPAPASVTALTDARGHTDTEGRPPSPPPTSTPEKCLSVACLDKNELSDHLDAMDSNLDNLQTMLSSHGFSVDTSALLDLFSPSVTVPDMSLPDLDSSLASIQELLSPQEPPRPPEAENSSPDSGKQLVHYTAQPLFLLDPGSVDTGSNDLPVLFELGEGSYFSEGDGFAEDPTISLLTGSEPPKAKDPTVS

## TTCTAT
FEV
  binding signal: 1.4 fold enrichment (6-mer frequency, TF over GST control)
ETV5
  binding signal: 1.43 fold enrichment (6-mer frequency, TF over GST control)
HSF1
  binding signal: 2.05 fold enrichment (6-mer frequency, TF over GST control)
SPIC
  binding signal: 1.44 fold enrichment (6-mer frequency, TF over GST control)
ELF4
  binding signal: 1.4 fold enrichment (6-mer frequency, TF over GST control)
ELK4
  binding signal: 1.52 fold enrichment (6-mer frequency, TF over GST control)
ETV2
  binding signal: 1.32 fold enrichment (6-mer frequency, TF over GST control)
ELF3
  binding signal: 1.28 fold enrichment (6-mer frequency, TF over GST control)
CRX
  binding signal: 1.67 fold enrichment (6-mer frequency, TF over GST control)
ETV1
  binding signal: 1.3 fold enrichment (6-mer frequency, TF over GST control)

— paper PMC7862700, “An all-to-all approach to the identification of sequence-specific readers for epigenetic DNA modifications on cytosine”
